Compounds with a hit are over-represented: about 19% of the library has one in this group of screens.
MCF10A rerep – induces DNA re-replication in MCF 10a normal breast cells; MCF 10A DNA re-replication, Hoechst nuclear intensity, 48 h; AID 624296; Potency, µM (series often up to 46.1 µM), without a hit: at the top dose activity, positive = re-replication, actives largely listed as activators; 350,000 compounds, 2.9% hits; further: potency means the concentration at half of the fitted maximal effect; % of control where 0% means no effect; nearly all actives have a fitted effect of over 50% in size
DT40 TDP1 CPT – DT40-hTDP1 cell growth loss with CPT | chicken DT40 Tdp1-/-;hTDP1 cells + 20 nM CPT, ATP luminescence, 48 h | 420,000 compounds, 12% hits | Potency, µM (titrated, usually from 46.2 µM), for the others: top-dose activity change, negative = growth inhibition, actives largely listed as inhibitors; further: potency means the concentration at half of the fitted maximal effect; on the % scale 0 is the no-effect control and ±100 the full control effect; nearly all actives have a fitted effect of over 55% in size
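Chicken DT40 Tdp1-/- cells complemented with human TDP1, 400 cells/well, exposed to compounds plus 20 nM camptothecin for at least 48 h at 37 C; viability read as ATP content by CellTiter-Glo luminescence.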
SW480 rerep – DNA re-replication induction in SW480 cells; SW480 DNA re-replication, Hoechst DNA content imaging, 48 h; Potency, µM (series often up to 46.1 µM), inactives show at the highest dose re-replication activation, hits mostly activators; 340,000 compounds, 1.8% hits; further: potency means the concentration at half of the fitted maximal effect; % of control where 0% means no effect; nearly all actives have a fitted effect of over 55% in size
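Compounds, transferred as 23 nL by pin tool, were incubated with cells for 48 hr; DNA content per nucleus was then quantified by Hoechst staining and fluorescence plate imaging.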
DT40 TDP1 no CPT – qHTS for Inhibitors of human tyrosyl-DNA phosphodiesterase 1 (TDP1): qHTS in cells in absence of CPT; DT40 Tdp1-/- hTDP1 cells, no CPT, ATP luminescence, 48 h; Potency, µM (doses to about 46.2 µM), for inactives: at the highest dose activity change, negative = growth inhibition, usual class: inhibitors; 420,000 compounds, 15% hits; AID 686978, 2013; further: potency means the concentration at half of the fitted maximal effect; on the % scale 0 is the no-effect control and ±100 the full control effect; nearly all actives have a fitted effect of over 55% in size
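Growth of hTDP1-complemented DT40 Tdp1-knockout cells is measured by ATP luminescence after at least 48 hr compound exposure at 37 °C, with DMSO substituting for the 20 nM CPT used in the parallel screen.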
IL1B secr inh – inflammasome signaling inhibition, IL-1 beta readout | THP-1 LPS/ATP IL-1B secretion, AlphaLISA, 16 h; stronger effect = lower value | activity change, % at 57.5 µM | 360,000 compounds, 4.7% hits; in the data active means activity change below about -50%; inconclusive means mostly about -30% to -49%; further: on the % scale 0 is the no-effect control and ±100 the full control effect
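Secreted IL-1B measured by AlphaLISA bead assay after 16 h compound exposure of THP-1 cells; compounds (final up to 57.5 uM) added 1 h before LPS (250 ng/mL) and ATP (1.25 mM) stimulation; lower signal means less secretion.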
Chronic BCR inh – blocks chronic active B-cell receptor signaling; ABC-DLBCL IkBa-CBG/CBR reporter, luminescence ratio, 4 h; Potency, µM (doses to about 46.1 µM), for inactives: at the top dose activity change, negative = inhibition, most hits filed as inhibitors; 340,000 compounds, 0.05% hits; AID 493014; active means well fitted inhibition curve with a large enough effect in the signal ratio, with a control signal flat, not every such curve was filed as active; inconclusive means small, poorly fitted or top-dose-only effect, or effect the other way, or a change in a side signal; the % refers to the signal ratio;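 further: potency means the concentration at half of the fitted maximal effect; plate controls were basal doxycycline-induced cells for no effect and cells given 10 µM MG132 for full effect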
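Concentration-response series (up to 46 uM) were applied to TMD8 dual-reporter cells for 4 h at 37C with doxycycline. Green/red ratio, after filter-overlap correction, defined %Activity; red signal alone was normalised to basal cells and zero luminescence.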
Starred values were filed as active, the others as inactive; ? = inconclusive; · = no result given; ! = repeats disagree; [ ] = another dose, or the depositor's remark. Unless noted, the call rests on the fitted dose curve; in most records, active means well fitted curve in the direction sought with a large enough effect; inconclusive means small, poorly fitted or top-dose-only effect, or another doubt; inactive means no such curve, though single readings can be large; an effect the other way counts as inactive or inconclusive.

SMILES | MCF10A rerep | DT40 TDP1 CPT | SW480 rerep | DT40 TDP1 no CPT | IL1B secr inh | Chronic BCR inh
O=c1[nH]c(=O)c2[nH]c(=S)n(-c3ccccc3)c2[nH]1 | -8% | 13% | -19% | -5% | 29 | ·
O=C(CCc1nnc(CCCc2ccccc2)o1)NCC(F)(F)F | 1% | -7% | 0% | -13% | -25 | ?
NC(=S)N=Nc1c(O)[nH]c2ccc(F)cc12 | -1% | ? | -7% | ? | 7 | -7%
COC(=O)c1ccc(NC(=O)CC2C(=O)N(c3cccc(OC)c3)C(=O)N2Cc2cccc(OC)c2)cc1 (stereo not drawn) | · | ? | · | 15µM* | · | ·
COc1ccc(NC(=O)CN2CCN(S(=O)(=O)N3CCCCCC3)CC2)cc1 | -1% | 2% | -9% | -13% | -7 | 2%
COC(=O)CC(=O)CSc1nc2cc(C(=O)NC(C)C)ccc2c(=O)n1CCc1ccccc1 | · | ? | · | 23µM* | · | ·
CCCn1c(SCc2nc(-c3ccccc3C)no2)nnc1-c1ccc(Cl)cc1 | · | 13µM* | · | 16µM* | · | ·
Cc1ccc(OCc2cc(C(=O)NC3CCc4ccccc43)no2)cn1 (stereo not drawn) | 15% | 18µM* | ? | 13µM* | 37 | ?
CN(C)c1ccc(NC(=O)CCCc2ccccc2)cc1 | 1% | -25% | 0% | -6% | -6 | 2%
COc1ccc2oc(=O)c(/C(N)=N/NC(=O)c3ccncc3)cc2c1 | -7% | -1% | -7% | -27% | -26 | -2%
CC(=O)c1sc(NC(=O)c2c(F)cccc2F)nc1-c1ccccc1 | 0% | -2% | -11% | -9% | -13 | ?
CC(=O)Nc1ccc(-c2csc(N/N=C(/C)c3ccccc3)n2)cc1 | 11% | 21µM* | -2% | 9.2µM* | -70* | -7%
Cc1ccc(CSc2nc3c(c(=O)[nH]2)C(c2cccc(F)c2F)CC(=O)N3)cc1 (stereo not drawn) | · | 15µM* | · | ? | · | ·
OC[C@@H]1CN(Cc2ccc3c(c2)OCO3)C[C@H](n2cnc3c(N4CCCC4)ncnc32)O1 | · | ? | · | ? | -19 | ·
COc1ccc(-c2ccc(C(=O)Nc3cccc(C(C)=O)c3)c3occc23)c(C)c1 | · | 12µM* | · | 8.2µM* | 11 | ·
Cc1cc(/C([O-])=C(/C(=S)Nc2ccc(F)cc2)[n+]2ccccc2)c(C)n1-c1ccc(F)cc1 | 19% | · | 13% | · | 8 | ?
O=C(CCN1CCOCC1)NNC(=S)NC(=O)c1ccc(Br)cc1 | -2% | 15µM* | 10% | 13µM* | 4 | ?
CC(C)(Oc1ccc(Cl)cc1)C(=O)NCC(c1ccco1)N1CCCCC1 (stereo not drawn) | ? | 21µM* | 6% | 18µM* | ? | 0%
C[C@H](CO)N1C[C@H](C)[C@@H](CN(C)S(=O)(=O)c2ccc(F)cc2)Oc2c(NC(=O)Nc3ccc(C(F)(F)F)cc3)cccc2C1=O | ? | ? | -36%[9.22 µM] | ? | -51* | ?
COc1ccc(C2C3=C(CC(C)(C)CC3=O)Nc3cc4c(cc32)OCO4)cc1 (stereo not drawn) | 4% | 0% | -7% | -9% | -60* | -8%
c1ccc2c(c1)-c1cccc3cncc-2c13 | 7% | -37% | -1% | ? | -84* | ·

Bioassay records deposited in PubChem BioAssay by National Center for Advancing Translational Sciences (NCATS).
